Inhibition data for 54 compounds are collected here from PubChem BioAssay AID1430 (University of Pittsburgh Molecular Library Screening Center, 2008).

Out of some 220,000 compounds screened, about 240 (0.11%) were called active. Shown is part of a subset that was picked to be rich in actives. A number with no mark means an inactive call.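 How the source made its calls: active means inhibition of 50% or more in the single-dose primary screen; inactive means inhibition below 50%.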

In this assay the test system is hexokinase 1 [Trypanosoma brucei]. Briefly: Trypanosoma brucei hexokinase 1 inhibitors, primary screen, biochemical, G6PDH-coupled NADH absorbance, MLSCN library (AID 1430). To be noted: recombinant TbHK1, G6PDH-coupled NADH A340; at 10 µM; active compounds read high.
The inhibition is the relative decrease from the control value, in per cent. With `Cc1ccc(C)c(NC(=S)NNC(=O)c2csc(C)c2)c1`, the inhibition was 3.89%. Regarding `COc1ccc(/C=C/C(=O)Nc2c(C)nn(C)c2C)cc1COc1ccc(Br)cc1`, the inhibition is -11.6%.

`O=C(Oc1ccccc1Cl)c1ccc(N2CCOCC2)c([N+](=O)[O-])c1`: the inhibition was -7.89%.

`O=C(NN=C1CCC(=NNC(=O)c2cccnc2)CC1)c1cccnc1`: the inhibition is -1.3%. On to `O=c1c(-c2ccccc2)cnc2n1CCS2`, for which the inhibition is -3.12%.

Take `COC(=O)c1cccc([N+](=O)[O-])c1CS(=O)(=O)c1ccc(C)cc1`: the inhibition was -5.68%. As to `COCCNC(=O)c1ccc(-n2c(SCc3cccnc3)nc3ccccc3c2=O)cc1`, the inhibition is -6.28%. As for `CN(CC#CCC(c1ccccc1)c1ccccc1)C(C)(C)C`, the figure is -4.21%; as for `COC(C[C@H](O)CC(=O)COCc1ccccc1)OC`, -5.95%; as for `C/C(=N\Nc1cccc(C(=O)O)c1)c1ccc2c(c1)Nc1ccccc1S2`, -4.39%.

Regarding `CCNC(=O)CC1C(=O)N(c2ccc(F)cc2)C(=O)N1Cc1cccs1` (centres undefined), the inhibition is -6.58%. As for `Cc1c(C(N)=O)sc2ncn(CCOc3ccccc3)c(=O)c12`, the figure is -3.42%; as for `Cc1ccc(S(=O)(=O)N(C)C)cc1NC(=O)/C=C/c1cccs1`, 5.08%. As for `O=C(CSc1nnc2ccc(-c3ccncc3)nn12)N1CCCCC1`, the figure is -7.7%; as for `C/C(=N/NC(=O)c1cc(Cl)ccc1O)C12CC3CC(CC(C3)C1)C2`, -5.54%; as for `CC1(C)CC(=O)C=C(NCCCNC2CCCCC2)C1`, 58.6% (active). As for `CCOC(=O)C1(Cc2ccc(Cl)cc2)CCN(C(=O)C2=NNC(=O)CC2)CC1`, the figure is -7.3%. Regarding `COc1ccc(/C=N/S(=O)(=O)c2ccccc2)cc1OC`, the inhibition is -6.73%. Consider `O=C(O)c1ccc(N=NN2CCOCC2)cc1`, for which the inhibition was 11.7%. The result for `CCc1cccc2c3c([nH]c12)C(CC)(CC(=O)O)OCC3` (centres undefined) reads -3.41%; that for `Cc1ccc(C)c(Cn2nnc3c(=O)[nH]c(C(=O)Nc4ccc(F)cc4)nc32)c1`, 1.66%; that for `O=C(c1ccc2ccccc2n1)N1CCN(c2ccccc2Cl)CC1`, -6.88%.

As to `Cc1nnsc1S(=O)(=O)Cc1ccccc1Cl`, the inhibition was 5.71%. The result for `CC(=O)Nc1ccc(S(=O)(=O)N(CCc2ccccc2)CC(=O)N/N=C/c2ccc(C(=O)O)cc2)cc1` reads -12.9%; that for `COC(=O)C(C(=O)Nc1cccc(C)n1)C1CCCCCC1` (centres undefined), 5.11%; that for `Cc1ccc(N(C(=O)Cc2cccs2)C(C(=O)NCC2CCCO2)c2ccncc2)cc1` (centres undefined), -7.37%. The result for `COc1ccc(NC(=O)c2cc3nc(-c4ccccc4)cc(C)n3n2)cc1OC` reads -16.7%.

In the case of `Cc1ccc(S(=O)(=O)NC(=O)Nc2nc(-c3ccc(F)c(F)c3)cs2)cc1`, the inhibition is -8.79%. As for `O=C(/C=C\c1ccc2c(c1)OCO2)NC1(C(=O)Nc2ccc3c(c2)OCCO3)CCCCC1`, the figure is -15.6%; as for `COC(=O)Nc1ccc(S(=O)(=O)N2CCN(CCN3C(=O)C4C5C=CC(C5)C4C3=O)CC2)cc1` (centres undefined), 1%. The result for `COc1ccc(CCNC(=O)CN(c2ccccc2)S(C)(=O)=O)cc1` reads 2.74%; that for `CCCSc1ncccc1C(=O)O`, -11%; that for `COC(=O)c1nc(NC(=O)c2ccc(C(C)(C)C)cc2)n[nH]1`, -1.14%. As for `CCOC(=O)C1(c2ccccc2)NC(c2ccc(N(C)C)cc2)C2C(=O)N(C)C(=O)C21` (centres undefined), the figure is -3.65%.

Consider `Cc1ccc(C(=O)N/C(=C\c2ccco2)C(=O)N2CCSCC2)cc1C`, for which the inhibition is -18.1%.

Take `O=C1CC(c2cccc(Cl)c2)CC(O)=C1C=Nc1ccccc1` (centres undefined): the inhibition is -3.36%. As for `O=C(Nc1ccc(N2C(=O)c3cccc4cccc(c34)C2=O)cc1)c1ccc(N2CCCCC2)c([N+](=O)[O-])c1`, the figure is -9.23%. As for `Cc1ccc(C2=N/C(=C\c3ccc(OS(=O)(=O)c4ccc(C)cc4)cc3)C(=O)O2)cc1`, the figure is 2.44%; as for `CN(C)CCCO/N=C(\c1ccccc1)c1ccncc1`, -6.34%. As for `COc1ccccc1NC(=O)C1CCCN(c2cc(C)nc3ncnn23)C1` (centres undefined), the inhibition was -1.1%. The result for `C/C(CC1CC(C)(C)OC1=O)=N/Nc1nc(-c2ccccc2)cs1` (centres undefined) reads -4.91%; that for `CCCN1CNC(=S)N(CCc2ccccc2)C1`, -4.25%; that for `CC(C)COC(=O)n1c(=O)oc2ccc(S(=O)(=O)N3CCCCC3)cc21`, -6.57%. As for `CCc1ccc(-c2nn(-c3ccccc3)cc2CSC(=N)N)cc1`, the figure is 14%; as for `OCCn1c(-c2ccccc2)csc1=Nc1ccccc1`, -11.3%. As for `Nc1nnnn1/N=C/c1cc([N+](=O)[O-])ccc1O`, the figure is -31.3%; as for `OC(CN1C2=NCCCN2c2ccccc21)c1ccc(Br)cc1` (centres undefined), -1.72%.

As for `C=C(C)C(=O)Nc1cccc(C2=NOC3(C2)C[C@H](C(N)=O)N(C(=O)C(c2ccccc2)c2ccccc2)C3)c1` (some centres undefined), the inhibition was 7.7%.

Consider `Cc1cc(C)n2nc(C(=O)N(C)C(c3ccccc3)c3ccccc3)nc2n1`, for which the inhibition was 1.27%. Regarding `Cc1ccc(/C=C/C(=O)Nc2ccc([N+](=O)[O-])c(NC(=O)/C=C/c3ccc(C)o3)c2)o1`, the inhibition was -13.6%.

As for `Cc1ccc(SC(C)C(=O)NCc2ccc(F)cc2)cc1` (centres undefined), the inhibition is 4.64%.

Consider `C/C(=N/Nc1ccc(Cl)cc1)c1cnnc(-c2ccccc2)n1`, for which the inhibition is -3.6%.

With `COc1ccccc1NC(=O)CC(NCCN(C)C)C(=O)O` (centres undefined), the inhibition was -1.3%. For `CC(C)[C@H](NC(=O)c1ccc(F)cc1)C(=O)OCC(=O)NC(=O)c1cccn1C`, the inhibition is -0.221%.
